According to the supplement of paper PMC6555819:

What was measured:
Assay in all cases: PBM binding z-score (relative to random genomic background probes); higher = stronger binding; sequences stand for … in GC…GCGATTGACAGCGTAGAATGAAGG
[1] = tested on: FXR:RXRa (NR concentration 270 nM, RXRa partner concentration 90 nM)
Summary of the method: (§1)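 Antibodies against each partner of ligand-free nuclear receptor dimers (one per run) detected binding on custom Agilent 4×180K protein-binding microarrays after 1 h incubation. The double-stranded probes had 34-nt variable regions carrying direct-repeat seeds, single-nucleotide variants, half-site ablations and random human genomic background sequences. Binding z-scores, from regression-normalized fluorescence, use the random background probes as reference.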

[2] = tested on: LXRa:RXRa (NR concentration 270 nM, RXRa partner concentration 90 nM)
Summary of the method: as §1

[3] = tested on: LXRa homodimer (NR concentration 270 nM)
Summary of the method: as §1

[4] = tested on: LXRb:RXRa (NR concentration 270 nM, RXRa partner concentration 90 nM)
Summary of the method: as §1

[5] = tested on: LXRb homodimer (NR concentration 270 nM)
Summary of the method: as §1

[6] = tested on: PPARa:RXRa (NR concentration 270 nM, RXRa partner concentration 90 nM)
Summary of the method: as §1

[7] = tested on: PPARg:RXRa (NR concentration 180 nM, RXRa partner concentration 90 nM)
Summary of the method: as §1

[8] = tested on: PPARg:RXRa 270nM:90nM, anti-RXR (NR concentration 270 nM, RXRa partner concentration 90 nM)
Summary of the method: as §1

[9] = tested on: PPARg:RXRa 30nM:10nM, anti-RXR (NR concentration 30 nM, RXRa partner concentration 10 nM)
Summary of the method: as §1

[10] = tested on: PPARg:RXRa 90nM:30nM, anti-RXR (NR concentration 90 nM, RXRa partner concentration 30 nM)
Summary of the method: as §1

[11] = tested on: PPARg:RXRa DBDmut IVT, anti-RXR (DBD mutation: RXRa K156A/R161A, NR concentration 270 nM, RXRa partner concentration 90 nM)
Summary of the method: as §1

[12] = tested on: PPARg:RXRa IVT, anti-PPARg (NR concentration 270 nM, RXRa partner concentration 90 nM)
Summary of the method: as §1

[13] = tested on: PPARg DBDmut:RXRa IVT, anti-PPARg (DBD mutation: PPARg1 K132A/R137A, NR concentration 270 nM, RXRa partner concentration 90 nM)
Summary of the method: as §1

[14] = tested on: PPARg DBDmut IVT, anti-PPARg (DBD mutation: PPARg1 K132A/R137A, NR concentration 270 nM)
Summary of the method: as §1

[15] = tested on: PPARg homodimer (NR concentration 180 nM)
Summary of the method: as §1

[16] = tested on: PXR:RXRa (NR concentration 270 nM, RXRa partner concentration 90 nM)
Summary of the method: as §1

[17] = tested on: PXR homodimer (NR concentration 270 nM)
Summary of the method: as §1

[18] = tested on: RARa:RXR (NR concentration 270 nM, RXRa partner concentration 90 nM)
Summary of the method: as §1

[19] = tested on: RARa homodimer (NR concentration 270 nM)
Summary of the method: as §1

[20] = tested on: RARb:RXRa (NR concentration 270 nM, RXRa partner concentration 90 nM)
Summary of the method: as §1

Sequence	PBM binding z-score [1]	PBM binding z-score [2]	PBM binding z-score [3]	PBM binding z-score [4]	PBM binding z-score [5]	PBM binding z-score [6]	PBM binding z-score [7]	PBM binding z-score [8]	PBM binding z-score [9]	PBM binding z-score [10]	PBM binding z-score [11]	PBM binding z-score [12]	PBM binding z-score [13]	PBM binding z-score [14]	PBM binding z-score [15]	PBM binding z-score [16]	PBM binding z-score [17]	PBM binding z-score [18]	PBM binding z-score [19]	PBM binding z-score [20]
AGTCAAAGTTCAGGACGAGGTGACGTAAAGCACG	4.38	3.95	1.24	1.82	0.0614	3.67	4.83	5.11	2.14	4.25	-0.365	2.55	-0.0177	-0.0513	2.73	3.51	1.23	3.58	0.938	4.46
ATATGTAGGTTATATCCGGGTCATTCAGGCTATG	2.15	4.34	3.29	2.93	1.44	4.19	4.45	4.07	1.69	3.33	6.81	6.59	5.13	2.59	3.38	3.78	2.63	3.9	1.12	2.13
CAAACTAGGTCACGAAAGGTAAAAGTCGAATGAC	5.18	4.51	0.678	3	0.18	5.71	9.74	7.96	6.05	7.49	8.36	9.37	5.06	2.46	2.6	3.12	0.438	3.69	1.43	4.33
CTAGACAGGTGAAAGGTAACTCAGTCTGGTACGC	0.53	0.864	-0.332	0.732	-0.56	3.4	6.11	6.66	5.12	6.47	1.94	3.43	0.142	0.0221	0.635	0.951	-0.397	1.91	-0.0814	1.22
AGTCAAAATTCATCTAGGTAACGTAAGATATGCT	-0.194	-0.373	-0.0496	-0.0959	-0.222	0.0588	1.19	0.183	0.359	0.0171	0.746	2.03	1.05	0.853	0.212	-0.186	0.107	0.122	0.616	0.168
GCATATAGGTAATACAAGGTGAAAGTCCGATTGT	2.2	2.59	0.161	0.649	-0.271	1.68	1.37	1.36	0.636	0.931	4.15	3.2	1.3	0.902	0.296	0.502	0.135	0.993	0.75	0.523
CTCGAAAGGTCGGTTGAGGTGAGTCTACGGATAA	2.75	1.97	-0.215	1.29	-0.179	2.62	0.161	1.13	0.171	0.803	0.22	0.948	-0.0486	-0.386	1.13	3.39	-0.0836	2.2	-0.523	2.97
